Legend:
Test in all cases: log2 ratio of Biotin-Ahx-Ub-VS probe labelling (fragment/DMSO); higher = less target engagement (more negative = stronger competition), active = hit call of the paper (q ≤ 0.05, log2 ratio ≤ -1)
Details in all cases: compound concentration: 200 uM; treatment time: 3 h
USP19 = target: T1, USP19 (UniProt O94966)
T1 sequence (whole entry): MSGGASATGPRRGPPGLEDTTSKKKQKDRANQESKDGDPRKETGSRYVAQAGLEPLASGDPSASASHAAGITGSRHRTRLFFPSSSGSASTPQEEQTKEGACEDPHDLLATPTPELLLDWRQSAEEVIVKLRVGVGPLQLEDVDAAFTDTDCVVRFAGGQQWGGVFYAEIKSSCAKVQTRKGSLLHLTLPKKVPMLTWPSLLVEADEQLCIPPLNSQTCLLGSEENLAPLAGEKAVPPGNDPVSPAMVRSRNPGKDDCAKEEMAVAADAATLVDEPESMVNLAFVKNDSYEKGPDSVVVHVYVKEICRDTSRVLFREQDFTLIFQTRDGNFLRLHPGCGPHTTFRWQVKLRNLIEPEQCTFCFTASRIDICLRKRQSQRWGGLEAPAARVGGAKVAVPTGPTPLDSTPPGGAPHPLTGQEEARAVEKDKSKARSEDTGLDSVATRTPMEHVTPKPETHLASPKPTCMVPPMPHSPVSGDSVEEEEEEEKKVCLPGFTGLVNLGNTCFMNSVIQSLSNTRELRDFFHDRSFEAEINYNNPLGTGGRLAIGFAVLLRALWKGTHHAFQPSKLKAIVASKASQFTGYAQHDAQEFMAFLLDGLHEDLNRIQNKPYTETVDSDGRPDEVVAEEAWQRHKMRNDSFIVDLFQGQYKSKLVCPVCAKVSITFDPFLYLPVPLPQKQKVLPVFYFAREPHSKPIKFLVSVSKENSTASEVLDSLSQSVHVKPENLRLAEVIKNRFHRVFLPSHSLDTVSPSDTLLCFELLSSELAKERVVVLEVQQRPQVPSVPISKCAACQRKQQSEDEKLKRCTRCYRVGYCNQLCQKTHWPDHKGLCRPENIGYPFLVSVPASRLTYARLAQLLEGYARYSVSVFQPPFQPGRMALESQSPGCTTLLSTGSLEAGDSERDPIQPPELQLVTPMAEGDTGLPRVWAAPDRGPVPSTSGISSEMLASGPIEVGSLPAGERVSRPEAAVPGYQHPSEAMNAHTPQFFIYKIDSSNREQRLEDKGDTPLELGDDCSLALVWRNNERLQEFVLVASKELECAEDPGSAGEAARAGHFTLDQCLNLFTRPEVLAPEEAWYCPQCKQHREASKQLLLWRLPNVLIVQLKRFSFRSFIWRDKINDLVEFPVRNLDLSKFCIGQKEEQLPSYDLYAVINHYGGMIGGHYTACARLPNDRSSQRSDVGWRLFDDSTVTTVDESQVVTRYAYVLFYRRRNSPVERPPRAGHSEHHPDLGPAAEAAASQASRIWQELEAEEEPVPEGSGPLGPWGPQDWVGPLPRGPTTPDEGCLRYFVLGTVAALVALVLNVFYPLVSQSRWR
How it was run: (§1)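 HEK293T lysate, 495 µg per sample in Tris/CHAPS/IGEPAL buffer with protease inhibitors, was treated in triplicate with fragment at 200 µM or vehicle for 3 h and then with Biotin-Ahx-Ub-VS at 0.5 µM final for 1 h. Labelled DUBs were NeutrAvidin-enriched, digested with LysC and trypsin, and run by diaPASEF LC-MS/MS. Spectronaut label-free quantities were global-median-normalised, and values are average log2 fragment/vehicle ratios by unpaired t-test on proteins with ≥2 unique peptides.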

USP22 = target: T2, USP22 (UniProt Q9UPT9)
T2 sequence (whole entry): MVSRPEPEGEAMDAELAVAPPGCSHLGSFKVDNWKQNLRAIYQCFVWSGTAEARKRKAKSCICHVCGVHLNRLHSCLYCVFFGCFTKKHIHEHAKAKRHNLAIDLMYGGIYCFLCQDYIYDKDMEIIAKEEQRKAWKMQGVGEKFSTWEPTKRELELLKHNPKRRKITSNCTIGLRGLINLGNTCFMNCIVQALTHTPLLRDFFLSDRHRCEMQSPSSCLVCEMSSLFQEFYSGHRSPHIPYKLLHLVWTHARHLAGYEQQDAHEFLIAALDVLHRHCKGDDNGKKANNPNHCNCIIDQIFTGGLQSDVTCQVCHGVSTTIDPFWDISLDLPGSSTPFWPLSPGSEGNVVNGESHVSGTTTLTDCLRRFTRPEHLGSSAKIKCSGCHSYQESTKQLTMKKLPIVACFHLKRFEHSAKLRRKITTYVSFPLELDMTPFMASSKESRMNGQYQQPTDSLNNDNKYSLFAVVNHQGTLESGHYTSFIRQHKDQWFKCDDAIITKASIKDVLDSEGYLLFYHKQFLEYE
How it was run: as §1

USP24 = USP24 (UniProt Q9UPU5)
Chain of USP24 (Q9UPU5 whole entry): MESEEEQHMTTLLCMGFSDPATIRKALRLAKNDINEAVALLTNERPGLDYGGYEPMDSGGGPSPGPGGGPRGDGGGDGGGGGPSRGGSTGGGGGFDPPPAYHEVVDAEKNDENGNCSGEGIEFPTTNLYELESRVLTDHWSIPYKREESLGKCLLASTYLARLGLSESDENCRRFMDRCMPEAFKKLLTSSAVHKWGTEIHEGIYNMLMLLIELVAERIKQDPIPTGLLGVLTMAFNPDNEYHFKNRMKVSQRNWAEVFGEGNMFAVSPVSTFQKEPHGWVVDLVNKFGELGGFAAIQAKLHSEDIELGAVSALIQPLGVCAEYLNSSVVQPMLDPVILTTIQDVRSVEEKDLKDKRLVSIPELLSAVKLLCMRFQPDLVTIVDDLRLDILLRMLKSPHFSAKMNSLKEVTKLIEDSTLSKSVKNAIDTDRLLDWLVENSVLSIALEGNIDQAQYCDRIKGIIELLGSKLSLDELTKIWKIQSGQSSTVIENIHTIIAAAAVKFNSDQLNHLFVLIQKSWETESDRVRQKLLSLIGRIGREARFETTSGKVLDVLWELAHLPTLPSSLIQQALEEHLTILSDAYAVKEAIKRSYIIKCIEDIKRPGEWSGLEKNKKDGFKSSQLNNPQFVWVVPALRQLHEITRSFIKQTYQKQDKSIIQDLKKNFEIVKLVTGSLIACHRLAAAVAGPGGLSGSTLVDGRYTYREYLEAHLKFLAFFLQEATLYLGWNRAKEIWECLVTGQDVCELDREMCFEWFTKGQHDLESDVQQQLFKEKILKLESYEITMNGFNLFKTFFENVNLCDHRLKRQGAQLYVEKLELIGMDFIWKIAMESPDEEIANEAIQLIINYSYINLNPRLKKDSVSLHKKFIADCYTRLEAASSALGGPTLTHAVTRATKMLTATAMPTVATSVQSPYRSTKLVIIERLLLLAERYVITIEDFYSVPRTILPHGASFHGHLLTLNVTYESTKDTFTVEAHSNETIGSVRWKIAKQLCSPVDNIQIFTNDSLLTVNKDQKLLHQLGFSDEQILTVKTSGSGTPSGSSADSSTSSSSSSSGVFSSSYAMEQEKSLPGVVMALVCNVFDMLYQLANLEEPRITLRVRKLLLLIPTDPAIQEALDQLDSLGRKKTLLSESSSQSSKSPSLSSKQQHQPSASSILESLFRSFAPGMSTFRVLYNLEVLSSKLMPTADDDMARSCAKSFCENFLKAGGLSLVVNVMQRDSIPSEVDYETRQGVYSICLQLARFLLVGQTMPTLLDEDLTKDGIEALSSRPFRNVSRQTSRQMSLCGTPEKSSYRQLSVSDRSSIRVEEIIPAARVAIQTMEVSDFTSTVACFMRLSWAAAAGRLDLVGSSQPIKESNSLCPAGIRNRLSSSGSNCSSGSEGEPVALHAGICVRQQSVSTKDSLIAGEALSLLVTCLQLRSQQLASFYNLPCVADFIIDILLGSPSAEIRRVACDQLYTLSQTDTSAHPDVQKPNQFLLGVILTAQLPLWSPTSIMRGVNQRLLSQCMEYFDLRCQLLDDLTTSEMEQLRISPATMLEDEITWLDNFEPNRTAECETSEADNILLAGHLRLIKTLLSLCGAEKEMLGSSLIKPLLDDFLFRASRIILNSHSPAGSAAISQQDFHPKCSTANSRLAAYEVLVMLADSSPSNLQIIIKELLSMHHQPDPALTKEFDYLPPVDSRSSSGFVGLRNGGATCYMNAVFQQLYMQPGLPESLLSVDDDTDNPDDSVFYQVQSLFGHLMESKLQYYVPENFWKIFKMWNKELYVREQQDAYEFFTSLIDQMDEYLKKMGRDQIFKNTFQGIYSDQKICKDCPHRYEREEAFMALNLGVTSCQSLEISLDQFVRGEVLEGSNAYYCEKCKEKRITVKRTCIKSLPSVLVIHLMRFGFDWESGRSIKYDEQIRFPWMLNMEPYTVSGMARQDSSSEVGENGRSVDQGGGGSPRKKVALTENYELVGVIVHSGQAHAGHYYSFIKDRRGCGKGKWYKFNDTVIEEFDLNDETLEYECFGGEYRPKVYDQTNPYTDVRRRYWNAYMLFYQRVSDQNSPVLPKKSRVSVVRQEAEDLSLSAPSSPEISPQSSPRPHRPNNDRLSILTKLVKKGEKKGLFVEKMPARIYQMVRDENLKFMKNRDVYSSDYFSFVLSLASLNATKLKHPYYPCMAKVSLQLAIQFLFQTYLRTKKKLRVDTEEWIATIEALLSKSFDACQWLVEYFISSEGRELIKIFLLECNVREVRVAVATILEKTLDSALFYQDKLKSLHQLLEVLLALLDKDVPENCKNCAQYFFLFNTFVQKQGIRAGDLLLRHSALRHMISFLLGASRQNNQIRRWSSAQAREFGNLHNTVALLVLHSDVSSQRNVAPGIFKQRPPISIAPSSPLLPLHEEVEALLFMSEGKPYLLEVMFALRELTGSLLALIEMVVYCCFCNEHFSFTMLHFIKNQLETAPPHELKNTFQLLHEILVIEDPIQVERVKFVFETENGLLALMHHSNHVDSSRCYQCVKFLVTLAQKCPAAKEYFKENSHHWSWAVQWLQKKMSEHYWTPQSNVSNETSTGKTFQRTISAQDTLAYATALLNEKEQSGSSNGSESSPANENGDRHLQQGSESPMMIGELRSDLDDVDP
How it was run: as §1

USP25 = target: T3, USP25 (UniProt Q9UHP3)
T3 sequence (whole entry): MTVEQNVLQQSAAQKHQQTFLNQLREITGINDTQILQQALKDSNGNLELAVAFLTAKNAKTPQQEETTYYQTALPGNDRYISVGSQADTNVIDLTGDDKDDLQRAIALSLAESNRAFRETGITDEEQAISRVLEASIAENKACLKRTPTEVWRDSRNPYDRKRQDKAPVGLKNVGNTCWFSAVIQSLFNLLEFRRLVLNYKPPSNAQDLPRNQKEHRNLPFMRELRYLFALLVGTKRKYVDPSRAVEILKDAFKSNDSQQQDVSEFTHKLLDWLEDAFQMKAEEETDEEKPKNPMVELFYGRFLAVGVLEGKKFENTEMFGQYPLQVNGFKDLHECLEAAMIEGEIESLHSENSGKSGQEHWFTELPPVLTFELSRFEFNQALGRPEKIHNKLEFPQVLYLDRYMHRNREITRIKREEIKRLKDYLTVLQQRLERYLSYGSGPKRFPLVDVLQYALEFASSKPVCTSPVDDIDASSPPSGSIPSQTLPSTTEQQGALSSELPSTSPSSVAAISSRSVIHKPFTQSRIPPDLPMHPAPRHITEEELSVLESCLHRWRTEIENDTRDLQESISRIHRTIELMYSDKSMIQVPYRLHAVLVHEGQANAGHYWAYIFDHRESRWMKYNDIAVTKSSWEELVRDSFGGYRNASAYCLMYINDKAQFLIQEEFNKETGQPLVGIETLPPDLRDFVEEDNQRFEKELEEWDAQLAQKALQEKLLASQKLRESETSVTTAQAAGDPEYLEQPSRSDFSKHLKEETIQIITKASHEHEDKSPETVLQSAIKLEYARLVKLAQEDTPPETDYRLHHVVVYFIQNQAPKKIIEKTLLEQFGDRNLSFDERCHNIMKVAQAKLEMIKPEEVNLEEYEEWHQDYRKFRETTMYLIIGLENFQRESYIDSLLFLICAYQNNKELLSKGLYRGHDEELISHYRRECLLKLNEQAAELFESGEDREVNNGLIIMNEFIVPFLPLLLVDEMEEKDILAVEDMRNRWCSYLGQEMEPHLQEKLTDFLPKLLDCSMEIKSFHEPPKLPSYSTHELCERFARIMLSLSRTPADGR
How it was run: as §1

USP28 = target: T4, USP28 (UniProt Q96RU2)
T4 sequence (whole entry): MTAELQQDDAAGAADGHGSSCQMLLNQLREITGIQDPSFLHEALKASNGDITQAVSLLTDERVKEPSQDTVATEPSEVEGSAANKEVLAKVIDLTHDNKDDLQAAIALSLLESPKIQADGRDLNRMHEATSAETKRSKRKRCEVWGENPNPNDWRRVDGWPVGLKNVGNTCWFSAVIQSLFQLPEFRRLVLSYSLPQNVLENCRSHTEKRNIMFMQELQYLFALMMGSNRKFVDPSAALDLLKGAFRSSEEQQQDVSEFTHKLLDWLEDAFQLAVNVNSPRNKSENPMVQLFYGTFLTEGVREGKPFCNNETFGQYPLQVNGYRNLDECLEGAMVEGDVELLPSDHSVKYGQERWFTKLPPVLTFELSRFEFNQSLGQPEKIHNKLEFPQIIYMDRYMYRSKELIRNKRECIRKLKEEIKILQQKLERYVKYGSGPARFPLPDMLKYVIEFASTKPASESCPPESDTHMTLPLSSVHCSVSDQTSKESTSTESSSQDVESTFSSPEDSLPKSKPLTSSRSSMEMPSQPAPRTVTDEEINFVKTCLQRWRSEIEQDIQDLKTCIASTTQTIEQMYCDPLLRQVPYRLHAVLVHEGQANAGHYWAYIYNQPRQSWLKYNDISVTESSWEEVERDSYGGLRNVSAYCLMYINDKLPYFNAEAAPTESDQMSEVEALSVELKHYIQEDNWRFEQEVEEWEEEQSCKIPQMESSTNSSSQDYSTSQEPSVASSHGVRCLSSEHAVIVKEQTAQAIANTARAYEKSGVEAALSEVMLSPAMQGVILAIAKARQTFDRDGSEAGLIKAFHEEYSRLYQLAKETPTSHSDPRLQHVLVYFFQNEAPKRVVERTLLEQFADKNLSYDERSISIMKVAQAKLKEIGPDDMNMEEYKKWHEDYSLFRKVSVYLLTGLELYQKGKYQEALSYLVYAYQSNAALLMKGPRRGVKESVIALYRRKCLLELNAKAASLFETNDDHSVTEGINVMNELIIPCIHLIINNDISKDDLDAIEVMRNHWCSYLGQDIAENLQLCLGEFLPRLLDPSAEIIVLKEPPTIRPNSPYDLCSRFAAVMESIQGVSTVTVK
How it was run: as §1

Measured: log2 ratio of Biotin-Ahx-Ub-VS probe labelling

O=C(CCl)Nc1ccccc1C(F)(F)F
inactive: USP19 -0.154 | USP22 -0.117 | USP24 -0.445 | USP25 -0.713 | USP28 -0.598
